Results filed as inconclusive are left out. Active and inactive are the calls of the source. Unless noted, calls follow the shape of the dose curve; as a rule, active = well fitted curve in the direction sought with a large enough effect; inconclusive = small, poorly fitted or top-dose-only effect, or another doubt; inactive = no such curve, though single readings can be large; an effect the other way counts as inactive or inconclusive.
What was measured:
[1] = tested on: Zika virus NS2B-NS3 protease; test: Primary screen GU AMC qHTS for Zika virus inhibitors (AID 1347154); also: nearly all actives have a fitted effect of over 70% in size; also: potency is read from the fitted curve at half-maximal effect;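 as to activity change, negative = inhibition: 0% = no-inhibitor control and -100% = no-enzyme control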
Summary of the method: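 Unlinked Zika NS2B hydrophilic domain–NS3 protease complex at 25 nM in 10 mM Tris-HCl pH 8.0, 0.01% Tween 20, with an AMC peptide substrate. Fluorescence change (340/450 nm) over 15 min at room temperature, normalized to controls, fitted to 4-parameter Hill.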

[2] = Primary qHTS for inhibitors of nuclear receptor binding SET domain protein 2 (NSD2) in an isogenic RCH-ACV NSD2 p.E1099K mutant (9B) (AID 1645876); also: potency is read from the fitted curve at half-maximal effect; nearly all actives have a fitted effect of over 70% in size
[3] = Primary qHTS for inhibitors of nuclear receptor binding SET domain protein 2 (NSD2) in an RCH-ACV wild type WT cells (2C) (AID 1645877); also: potency is read from the fitted curve at half-maximal effect; nearly all actives have a fitted effect of over 70% in size
[4] = molecular target: Glutathione peroxidase 1 (Homo sapiens) (UniProt P07203); test: Primary qHTS Assay for Inhibitors of Recombinant Selenoprotein Glutathione Peroxidase 1 (GPX1) (AID 1845191); also: nearly all actives have a fitted effect of over 65% in size
Chain of Glutathione peroxidase 1 (Homo sapiens) (P07203 whole entry, looked up): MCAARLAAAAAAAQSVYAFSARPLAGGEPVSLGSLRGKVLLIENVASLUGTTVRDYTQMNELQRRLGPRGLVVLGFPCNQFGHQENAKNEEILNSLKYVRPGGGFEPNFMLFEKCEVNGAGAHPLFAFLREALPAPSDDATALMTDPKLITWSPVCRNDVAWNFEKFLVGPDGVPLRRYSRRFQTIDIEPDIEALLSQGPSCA
Summary of the method: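 GR-coupled readout: NADPH consumption tracked by fluorescence, ex 340/em 450 nm, at t=0 and after 15 min at RT. Final mix 10 nM GPX1, 1 mM GSH, 0.5 mM CHP, 0.5 mM NADPH, 100 nM GR, 0.01% BSA, following 30 min enzyme–compound preincubation.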

[5] = molecular target: Glucocorticoid receptor (Homo sapiens) (UniProt P04150); test: GR-GFP Redistribution (AID 450;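 active = compounds whose dose series gives a full or clear partial fitted curve of increased nuclear translocation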; also: potency is read from the fitted curve at half-maximal effect); conditions: U2OS GR-GFP nuclear translocation, laser cytometry, 2 h
Chain of Glucocorticoid receptor (Homo sapiens) (P04150 whole entry, looked up, the tested form may be a part): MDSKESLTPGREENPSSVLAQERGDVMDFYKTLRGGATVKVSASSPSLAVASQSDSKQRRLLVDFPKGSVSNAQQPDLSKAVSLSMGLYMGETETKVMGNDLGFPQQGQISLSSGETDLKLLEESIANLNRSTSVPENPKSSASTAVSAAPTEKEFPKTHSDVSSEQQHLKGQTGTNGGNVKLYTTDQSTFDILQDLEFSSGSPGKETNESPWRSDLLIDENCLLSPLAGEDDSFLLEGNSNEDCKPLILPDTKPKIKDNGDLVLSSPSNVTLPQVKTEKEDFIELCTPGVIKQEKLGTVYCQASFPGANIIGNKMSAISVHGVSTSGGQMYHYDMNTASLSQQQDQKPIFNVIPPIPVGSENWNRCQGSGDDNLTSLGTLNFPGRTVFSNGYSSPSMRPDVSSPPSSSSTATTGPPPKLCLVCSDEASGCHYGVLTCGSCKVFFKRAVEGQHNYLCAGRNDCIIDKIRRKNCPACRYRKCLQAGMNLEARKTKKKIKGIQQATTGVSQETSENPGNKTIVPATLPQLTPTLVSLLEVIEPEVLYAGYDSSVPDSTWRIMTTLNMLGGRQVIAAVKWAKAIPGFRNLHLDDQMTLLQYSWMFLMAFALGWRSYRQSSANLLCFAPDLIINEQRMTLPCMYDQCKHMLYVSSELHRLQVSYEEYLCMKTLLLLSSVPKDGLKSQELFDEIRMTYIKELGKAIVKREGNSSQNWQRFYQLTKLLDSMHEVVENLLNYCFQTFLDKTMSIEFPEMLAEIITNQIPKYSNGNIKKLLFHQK

[6] = molecular target: Glucocorticoid receptor (Homo sapiens) (UniProt P04150); test: GR-EFC Redistribution (AID 451; calls by dose curve; also: potency is read from the fitted curve at half-maximal effect); conditions: CHO-K1 GR-EFC translocation, beta-gal luminescence, 2 h
Summary of the method: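 CHO-K1 cells expressing nuclear EA and GR-ED fragments of b-gal; compounds titrated up to 46 uM final, 2 h at 37 C. GR nuclear translocation read as complemented b-gal luminescence after 1 h RT detection.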

[7] = molecular target: Mitogen-activated protein kinase 10 (Mus musculus) (UniProt Q61831); test: JNK3 AlphaScreen Assay (AID 530; active = well fitted curve in either direction with a large enough effect, not every such curve was filed as active;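 also: kinase came from lysate of stimulated human HepG2 cells; signal reports phosphorylation of biotinylated GST-cJun 1-79 at Ser73 with 10 µM ATP; % is scaled to controls: 0 for no effect and ±100 for the full control effect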)
Summary of the method: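 HepG2 lysate (IL-1b/TNFa pre-activated) + biotin-GST-cJun 1-79 + anti-pSer73 cJun; cpd titration, 15 min RT; ATP 10 uM start; Tris pH 7.6, MgCl2, DTT, vanadate; beads in EDTA buffer; AlphaScreen.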

[8] = molecular target: 3',5'-cyclic-AMP phosphodiesterase 4B (Homo sapiens) (UniProt Q07343); test: qHTS Assay for Inhibitors of PDE-IV (AID 607; active = well fitted activation curve with a large enough effect in the main read-out, with a control signal flat, not every such curve was filed as active; also: % of control where 0% means no effect)
Chain of 3',5'-cyclic-AMP phosphodiesterase 4B (Homo sapiens) (Q07343 whole entry, looked up): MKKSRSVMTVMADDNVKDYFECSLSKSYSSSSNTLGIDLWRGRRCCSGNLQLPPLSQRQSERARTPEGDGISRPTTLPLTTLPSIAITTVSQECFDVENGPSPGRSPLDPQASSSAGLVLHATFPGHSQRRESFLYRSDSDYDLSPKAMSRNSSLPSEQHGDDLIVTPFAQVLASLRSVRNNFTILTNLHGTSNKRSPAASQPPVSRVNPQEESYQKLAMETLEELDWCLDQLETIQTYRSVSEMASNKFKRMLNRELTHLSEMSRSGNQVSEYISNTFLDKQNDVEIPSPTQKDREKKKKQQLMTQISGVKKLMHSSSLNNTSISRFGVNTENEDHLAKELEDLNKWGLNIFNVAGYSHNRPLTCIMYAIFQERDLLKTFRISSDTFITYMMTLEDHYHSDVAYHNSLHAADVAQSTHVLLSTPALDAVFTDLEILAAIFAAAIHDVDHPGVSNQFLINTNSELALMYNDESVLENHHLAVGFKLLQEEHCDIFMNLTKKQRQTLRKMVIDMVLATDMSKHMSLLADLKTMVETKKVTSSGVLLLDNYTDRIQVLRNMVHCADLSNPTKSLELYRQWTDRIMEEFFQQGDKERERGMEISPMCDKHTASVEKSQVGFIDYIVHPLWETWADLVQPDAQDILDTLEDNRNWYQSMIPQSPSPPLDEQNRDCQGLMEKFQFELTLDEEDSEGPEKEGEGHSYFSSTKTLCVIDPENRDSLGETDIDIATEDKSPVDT
Summary of the method: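 The readout is membrane depolarisation from a cAMP-sensing CNG channel, detected with a potential dye at ex 535/em 590. Cells were HEK293-derived (endogenous PDE-IV) at 1000 cells/well, titrated up to 22.9 uM final.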

[9] = qHTS Assay for Lipid Storage Modulators (AID 1519; calls by dose curve); conditions: Drosophila S3 cells, BODIPY lipid droplet/cell ratio, laser cytometry, cells loaded with oleic acid
Summary of the method: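 Cells seeded at 5,000 per well were treated with compounds over a concentration series and loaded with oleic acid (400 uM, as added). Lipid droplet fluorescence (488 nm excitation, 500-530 nm channel) was read by laser-scanning cytometry and normalized to 20 uM Triacsin C.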

[10] = molecular target: Ubiquitin carboxyl-terminal hydrolase 1 (Homo sapiens) (UniProt O94782); test: Inhibitors of USP1/UAF1: Pilot qHTS (AID 504865);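 also: rhodamine fluorescence freed from ubiquitin-rhodamine substrate followed over time; top concentration of the series differs between compounds; % is scaled to controls: 0 for no effect and ±100 for the full control effect; nearly all actives have a fitted effect of over 35% in size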
Summary of the method: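 Deubiquitinase activity followed as kinetic rhodamine fluorescence release from 150 nM Ub-Rho. 1 nM USP1/UAF1 with compound, after 15 min room-temperature preincubation, in HEPES pH 7.8 buffer containing TCEP, EDTA, BSA and Tween-20.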

[11] = molecular target: DNA dC->dU-editing enzyme APOBEC-3G (Homo sapiens) (UniProt Q9HC16); test: qHTS for inhibitors of Vif-A3G interactions: Validation (AID 588379); also: 0% is about no effect
Chain of DNA dC->dU-editing enzyme APOBEC-3G (Homo sapiens) (Q9HC16 whole entry, looked up): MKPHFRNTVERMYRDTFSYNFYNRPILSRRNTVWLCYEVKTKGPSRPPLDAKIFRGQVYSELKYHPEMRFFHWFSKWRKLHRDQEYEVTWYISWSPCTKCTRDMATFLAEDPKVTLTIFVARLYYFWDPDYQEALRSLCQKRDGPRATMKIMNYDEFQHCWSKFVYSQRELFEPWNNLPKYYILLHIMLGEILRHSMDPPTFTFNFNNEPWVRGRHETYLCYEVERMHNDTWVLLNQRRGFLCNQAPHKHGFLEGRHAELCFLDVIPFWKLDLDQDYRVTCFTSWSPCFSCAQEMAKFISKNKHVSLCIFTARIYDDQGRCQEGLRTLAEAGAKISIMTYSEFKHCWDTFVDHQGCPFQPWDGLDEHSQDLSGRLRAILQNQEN
Summary of the method: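 Yellow fluorescence (Ex 488, Em 500-530) of Vif-coexpressing HeLa A3G-eYFP cells, scanned by Acumen cytometer, reports blocked A3G degradation. Cells plated at 700/well overnight at 37 deg C before compound addition, then a further overnight compound incubation at 37 deg C.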

[12] = AP1 Signaling Pathway (AID 357; active = well fitted curve in either direction with a large enough effect, not every such curve was filed as active;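 also: ME-180 reporter cells stimulated with EGF at its EC50 level; % is scaled to controls: 0 for no effect and ±100 for the full control effect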); conditions: ME-180 AP-1-bla reporter, EGF-induced, beta-lactamase ratio, 5 h; at 38 µM (top of the series)
Summary of the method: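 AP-1-bla ME-180 cells, Opti-MEM + 0.5% dialyzed FBS, plated overnight 37 °C. Cpd titration + EC50 EGF, 5 h 37 °C. CCF4 2.5 h RT; ex 405, em 460/530 ratio → %activity, AC50.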

[13] = molecular target: Cytochrome P450 1A2 (Homo sapiens) (UniProt P05177); test: p450-cyp1a2 (AID 410; calls by dose curve;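 also: -100% = full effect of reference inhibitor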)
Summary of the method: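 20nM CYP1A2, 100uM Luciferin-ME (=Km), 100mM KPO4; cpd 10 min RT; +NADPH regen, 60 min RT; stop/detect 20 min; luminescence. Normalized to furafylline 57 uM = full inhibition.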

[14] = NFAT Signaling Pathway (AID 444; active = well fitted curve in either direction with a large enough effect, not every such curve was filed as active;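 also: carbachol stimulus at about its EC50 of 1 µM final; % is scaled to controls: 0 for no effect and ±100 for the full control effect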); conditions: Jurkat NFAT-bla M1, carbachol, beta-lactamase ratio, 5 h; at 38 µM (top of the series)
Summary of the method: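 Jurkat cells with NFAT-driven β-lactamase reporter and co-expressed M1 receptor, stimulated with carbachol (final 1 uM, ~EC50), compound titration, 5 h at 37 °C. CCF4 loaded 1 h at RT; 460/530 nm ratio gave %activity and AC50.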

[15] = Stat Signaling Pathway (AID 446; active = well fitted curve in either direction with a large enough effect, not every such curve was filed as active;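 also: ME-180 cervical cancer cells given 40 pM IL-6 alongside compound; SIE-controlled beta-lactamase reporter measured as 460/530 nm FRET emission ratio; % is scaled to controls: 0 for no effect and ±100 for the full control effect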); conditions: ME-180 SIE beta-lactamase reporter, IL-6 stimulated, 5 h; at 38 µM (top of the series)
Summary of the method: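 Emission at 460 and 530 nm (excitation 405 nm) reports SIE-controlled beta-lactamase in ME-180 cells. Cells received compound with 40 pM IL-6 for 5 hrs at 37 C; data scaled between 300 pM IL-6 and 125 nM JAK-inhibitor controls.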

[16] = molecular target: Guanine nucleotide-binding protein G(i) subunit alpha-1 (Homo sapiens) (UniProt P63096); test: qHTS Assay for Inhibitors of RGS12 GoLoco Motif Activity (Green Fluorophore) (AID 879);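 also: 0% = labeled peptide with Gαi1 and full inhibition = labeled peptide alone without protein; negative values mean loss of peptide binding seen as reduced polarization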
Chain of Guanine nucleotide-binding protein G(i) subunit alpha-1 (Homo sapiens) (P63096 whole entry, looked up): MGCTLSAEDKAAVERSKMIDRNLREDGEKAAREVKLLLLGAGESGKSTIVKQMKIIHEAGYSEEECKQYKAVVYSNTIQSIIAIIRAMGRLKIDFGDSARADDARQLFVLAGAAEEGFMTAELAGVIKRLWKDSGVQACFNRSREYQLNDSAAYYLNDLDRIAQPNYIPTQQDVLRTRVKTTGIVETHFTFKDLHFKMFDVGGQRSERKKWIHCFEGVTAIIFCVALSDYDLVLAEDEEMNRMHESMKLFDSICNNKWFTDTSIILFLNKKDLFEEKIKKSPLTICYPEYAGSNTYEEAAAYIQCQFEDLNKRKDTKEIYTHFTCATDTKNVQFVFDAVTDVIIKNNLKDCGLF
Summary of the method: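 A drop in FITC polarization marked displacement of the FITC-tagged RGS12 GoLoco peptide (10 nM) from Gαi1 (50 nM). Compounds were incubated 10 min at room temperature in Tris pH 7.5 buffer containing 150 mM NaCl, 0.1 mM GDP and 0.05% NP40; unlabeled peptide titration served as control.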

[17] = molecular target: Cytochrome P450 2C9 (Homo sapiens) (UniProt P11712); test: qHTS Assay for Inhibitors and Substrates of Cytochrome P450 2C9 (AID 883); also: % is scaled to controls: 0 for no effect and ±100 for the full control effect; nearly all actives have a fitted effect of over 60% in size
Chain of Cytochrome P450 2C9 (Homo sapiens) (P11712 whole entry, looked up): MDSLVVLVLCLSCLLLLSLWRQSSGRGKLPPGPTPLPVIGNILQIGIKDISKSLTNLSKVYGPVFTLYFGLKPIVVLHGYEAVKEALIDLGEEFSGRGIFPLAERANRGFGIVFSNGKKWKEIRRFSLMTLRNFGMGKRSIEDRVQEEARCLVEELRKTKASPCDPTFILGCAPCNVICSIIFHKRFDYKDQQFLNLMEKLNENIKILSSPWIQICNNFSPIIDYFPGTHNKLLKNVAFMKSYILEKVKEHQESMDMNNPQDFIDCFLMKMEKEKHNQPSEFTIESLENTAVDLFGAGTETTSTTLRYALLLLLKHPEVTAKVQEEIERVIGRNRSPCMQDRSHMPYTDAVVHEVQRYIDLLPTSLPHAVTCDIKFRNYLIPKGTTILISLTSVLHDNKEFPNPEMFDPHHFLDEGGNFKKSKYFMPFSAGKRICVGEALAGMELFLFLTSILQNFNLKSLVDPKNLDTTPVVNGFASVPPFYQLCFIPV
Summary of the method: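 Human CYP2C9 (10nM) with Luciferin-H at 100uM (its KM) in 25mM KPO4; compound preincubated 10 min at 37C, then NADPH regeneration for 60 min at 37C. Luciferin read by luminescence after detection reagent; normalized to 57uM sulphaphenazole as full inhibition.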

[18] = molecular target: Cytochrome P450 2D6 (Homo sapiens) (UniProt P10635); test: qHTS Assay for Inhibitors and Substrates of Cytochrome P450 2D6 (AID 891);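 also: luciferin methyl ether substrate demethylated by CYP2D6 with NADPH regeneration; % is scaled to controls: 0 for no effect and ±100 for the full control effect; nearly all actives have a fitted effect of over 60% in size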
Chain of Cytochrome P450 2D6 (Homo sapiens) (P10635 whole entry, looked up): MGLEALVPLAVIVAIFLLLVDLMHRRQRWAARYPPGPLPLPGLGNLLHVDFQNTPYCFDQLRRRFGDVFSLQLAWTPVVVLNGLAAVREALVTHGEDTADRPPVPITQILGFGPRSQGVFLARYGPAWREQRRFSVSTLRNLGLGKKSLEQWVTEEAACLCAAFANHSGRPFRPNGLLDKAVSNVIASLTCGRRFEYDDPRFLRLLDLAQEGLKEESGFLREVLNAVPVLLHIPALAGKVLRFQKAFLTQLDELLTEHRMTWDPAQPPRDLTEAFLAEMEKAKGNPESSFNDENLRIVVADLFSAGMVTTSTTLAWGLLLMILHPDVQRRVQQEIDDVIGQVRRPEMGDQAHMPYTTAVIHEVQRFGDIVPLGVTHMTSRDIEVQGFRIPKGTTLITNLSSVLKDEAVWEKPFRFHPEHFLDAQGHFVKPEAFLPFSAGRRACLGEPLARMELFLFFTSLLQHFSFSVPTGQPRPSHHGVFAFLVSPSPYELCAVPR
Summary of the method: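 Luminescent read-out of luciferin formed by 5 nM human CYP2D6 demethylating 30 uM Luciferin-ME EGE (Km level) over 60 min at room temperature after NADPH regeneration addition. Data normalized to full inhibition by 1.43 uM quinidine.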

[19] = molecular target: Cytochrome P450 2C19 (Homo sapiens) (UniProt P33261); test: qHTS Assay for Inhibitors and Substrates of Cytochrome P450 2C19 (AID 899); also: % is scaled to controls: 0 for no effect and ±100 for the full control effect; nearly all actives have a fitted effect of over 60% in size
Summary of the method: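 5 nM human CYP2C19 with 10uM Luciferin-H EGE (at KM) in 50mM KPO4, compound preincubated 10 min at 37C, then NADPH regeneration for 60 min at 37C. Luciferin read by luminescence after detection reagent; normalized to 57uM ketoconazole as full inhibition.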

[20] = qHTS Assay for Identification of Small Molecule Agonists for Thrombopoietin (TPO) Signaling Pathway (AID 917); also: % is scaled to controls: 0 for no effect and ±100 for the full control effect
Summary of the method: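 Luciferase reporter (Glycoprotein IIb promoter) in IL-3-deprived Ba/F3 cells carrying human TPO receptor; compounds co-added with 26 pM TPO, incubated 24 h, 37 C. Steadylite luminescence measured after 10 min.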

[21] = molecular target: Muscarinic acetylcholine receptor M1 (Rattus norvegicus) (UniProt P08482); test: qHTS Assay for Antagonists of Acetylcholine Muscarinic M1 Receptor: Measurement of IP-One Response (AID 944); also: nearly all actives have a fitted effect of over 75% in size
Chain of Muscarinic acetylcholine receptor M1 (Rattus norvegicus) (P08482 whole entry, looked up): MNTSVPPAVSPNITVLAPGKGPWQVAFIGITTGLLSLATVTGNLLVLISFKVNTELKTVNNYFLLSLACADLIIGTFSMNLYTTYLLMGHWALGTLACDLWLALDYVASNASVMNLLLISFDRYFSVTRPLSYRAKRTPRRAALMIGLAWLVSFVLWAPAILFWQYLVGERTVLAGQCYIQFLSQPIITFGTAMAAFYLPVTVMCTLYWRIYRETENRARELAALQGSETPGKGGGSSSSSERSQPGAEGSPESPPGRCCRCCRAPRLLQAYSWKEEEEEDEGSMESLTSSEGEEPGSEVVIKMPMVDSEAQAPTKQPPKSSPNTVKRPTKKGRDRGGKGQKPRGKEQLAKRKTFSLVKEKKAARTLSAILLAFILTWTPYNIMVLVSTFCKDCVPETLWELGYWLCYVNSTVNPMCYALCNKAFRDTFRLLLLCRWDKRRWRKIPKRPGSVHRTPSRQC
Summary of the method: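 Read-out: HTRF competition between d2-IP1 and Eu-cryptate anti-IP1 antibody, emission 620 and 665 nm. Stimulus was carbachol, EC80 (200 nM), for 30 min in M1-CHO cells (rat receptor), after 10 min compound pre-treatment.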

[22] = molecular target: Pyruvate kinase (Leishmania mexicana) (UniProt Q27686); test: qHTS Validation Assay for Inhibitors of Leishmania Mexicana Pyruvate Kinase (AID 945);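 also: 0% = DMSO only neutral control wells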
Chain of Pyruvate kinase (Leishmania mexicana) (Q27686 2-499 E452W): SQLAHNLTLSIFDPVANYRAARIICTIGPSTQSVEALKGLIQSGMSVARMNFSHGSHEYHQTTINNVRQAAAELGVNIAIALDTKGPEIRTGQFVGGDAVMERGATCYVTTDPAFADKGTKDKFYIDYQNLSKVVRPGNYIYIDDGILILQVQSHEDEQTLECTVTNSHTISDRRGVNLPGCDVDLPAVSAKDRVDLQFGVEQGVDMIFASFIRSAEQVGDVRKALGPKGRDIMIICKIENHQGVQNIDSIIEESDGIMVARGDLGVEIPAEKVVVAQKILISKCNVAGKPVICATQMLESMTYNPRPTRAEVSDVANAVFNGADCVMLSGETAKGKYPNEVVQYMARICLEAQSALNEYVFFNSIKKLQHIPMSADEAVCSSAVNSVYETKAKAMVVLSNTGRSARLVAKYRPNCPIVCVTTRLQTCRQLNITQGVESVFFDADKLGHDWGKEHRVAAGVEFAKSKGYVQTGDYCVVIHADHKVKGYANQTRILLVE
Summary of the method: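 Read-out: luminescence from PKLight stop/detection reagent, data normalized to DMSO. Reaction: 0.2 nM E451W LmPYK, 0.5 mM PEP, 0.1 mM ADP, pH 7.2, 1 h room temperature.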

[23] = molecular target: Pyruvate kinase PKM (Homo sapiens) (UniProt P14618); test: qHTS Assay for Activators of Human Muscle Pyruvate Kinase (AID 954; active = well fitted curve in the direction sought with a large enough effect, not every such curve was filed as active;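 also: 0% = uninhibited enzyme and -100% = no enzyme or full thiadiazolimine inhibition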)
Chain of Pyruvate kinase PKM (Homo sapiens) (P14618 whole entry, looked up): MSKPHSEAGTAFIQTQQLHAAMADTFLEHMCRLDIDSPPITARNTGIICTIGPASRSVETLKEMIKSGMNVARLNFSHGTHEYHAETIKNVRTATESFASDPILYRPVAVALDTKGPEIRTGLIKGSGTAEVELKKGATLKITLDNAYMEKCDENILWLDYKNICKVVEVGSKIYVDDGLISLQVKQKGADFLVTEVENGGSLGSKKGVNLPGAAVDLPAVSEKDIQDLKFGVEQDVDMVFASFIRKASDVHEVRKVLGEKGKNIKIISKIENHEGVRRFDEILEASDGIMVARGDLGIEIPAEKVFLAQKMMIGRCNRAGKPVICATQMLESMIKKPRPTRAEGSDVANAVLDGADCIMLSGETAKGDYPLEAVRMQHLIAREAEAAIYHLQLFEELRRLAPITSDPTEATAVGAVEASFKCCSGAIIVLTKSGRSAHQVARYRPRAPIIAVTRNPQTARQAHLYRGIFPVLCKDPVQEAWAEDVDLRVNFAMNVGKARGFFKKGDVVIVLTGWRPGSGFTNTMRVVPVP
Summary of the method: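 PKM2, human, >95% pure, 0.1 nM; PEP 0.5 mM (Km), ADP 0.1 mM; 50 mM imidazole pH 7.2, 50 mM KCl, 0.01% Tween 20, 0.05% BSA; 1 h RT; luciferase luminescence readout.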

[24] = molecular target: Alpha-galactosidase A (Homo sapiens) (UniProt P06280); test: Counterscreen for Glucocerebrosidase Inhibitors: qHTS Assay for Human alpha-Galactosidase at pH 4.5 (AID 992); also: 0% is about no effect
Summary of the method: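 Fluorogenic 4-MU alpha-D-galactoside (80 uM) hydrolysis, 2 nM enzyme, pH 4.5 citrate buffer + 0.005% Tween-20; 20 min RT; NaOH/glycine pH 10 stop; Ex365/Em440. Compounds titrated 0.7 nM–77 uM; Hill-equation AC50.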

[25] = molecular target: alpha-glucosidase (Oryza sativa, rice) (UniProt Q653V4); test: Counterscreen for Glucocerebrosidase Inhibitors: qHTS Assay for Rice alpha-Glucosidase at pH 5.0 (AID 997);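 also: 0% = full activity with enzyme and -100% = basal without enzyme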
Summary of the method: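 Endpoint fluorogenic assay at pH 5.0: compounds (0.7 nM to 77 uM) titrated against 4 nM rice enzyme and 400 uM 4-MU-alpha-glucoside for 20 min at room temperature; NaOH/glycine stop, read ex 365/em 440 nm, Hill-fitted AC50.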

[26] = qHTS Assay for Identification of Small Molecule Antagonists for NFkB Signaling Pathway (AID 895; active = well fitted inhibition curve with a large enough effect in the signal ratio, with a control signal flat, not every such curve was filed as active; the % refers to the signal ratio; also: potency is read from the fitted curve at half-maximal effect)
Summary of the method: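 ME-180 NFkB-bla cells (beta-lactamase under NFkB response element), plated overnight, treated with compound then 10 pM TNF alpha (about EC50) for 5 hrs at 37 C. LiveBLAzer FRET read at 460/530 nm emission, 405 nm excitation.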

[27] = Confirmation and Secondary Assay for Modulators of Hemoglobin Beta Chain Splicing at IVS2 654 locus (AID 910);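 also: HeLa cells stably carrying EGFP split by mutant beta-globin IVS2-654 intron; % of control where 0% means no effect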
Summary of the method: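 HeLa cells stably expressing EGFP interrupted by β-globin IVS2-654 intron, seeded overnight in Opti-MEM/2% FCS, then treated 2 days at 37 °C. Restored splicing read as total peak GFP intensity per well by laser scanning cytometry (488 nm excitation, 500–520 nm emission); 500 nM antisense PNA as control.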

[28] = Confirmation and Secondary Assay for Modulators of Hemoglobin Beta Chain Splicing at IVS2 705 locus (AID 930);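 also: HeLa cells stably expressing the EGFP-705 splicing reporter; GFP fluorescence per well restored by corrected splicing of the IVS2-705 intron in EGFP; % of control where 0% means no effect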
Summary of the method: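 Secondary splice-site specificity test uses HeLa expressing CMV-driven EGFP interrupted by IVS2-705; cells were treated 2 days at 37C with 500 nM antisense PNA as positive control.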

[29] = molecular target: Rap guanine nucleotide exchange factor 3 (Homo sapiens) (UniProt O95398); test: Confirmatory qHTS for agonist of cAMP-regulated guanine nucleotide exchange factor 3 (EPAC1) (AID 1645881);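 also: EPAC1 catalysed release of BODIPY-GDP from Rap1B seen as fluorescence loss; 100% = effect of cAMP agonist control; nearly all actives have a fitted effect of over 75% in size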
[30] = molecular target: Rap guanine nucleotide exchange factor 4 (Homo sapiens) (UniProt Q8WZA2); test: Confirmatory qHTS for agonist of cAMP-regulated guanine nucleotide exchange factor 4 (EPAC2) (AID 1645884);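 also: nucleotide exchange releases bodipy-GDP from Rap1 and this lowers its fluorescence; % is scaled to controls: 0 for no effect and ±100 for the full control effect; nearly all actives have a fitted effect of over 65% in size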

Cc1cc(F)c(Nc2ncnc3cc(OCc4ccccc4)ccc23)cc1O
inactive: Potency [1] | Potency [4]
active: Potency [2] 3.66 µM | Potency [3] 3.26 µM

CCNCCCNCCCCNCCCNCC
15.1%: max response ([9]; measured here: cell count channel max response)
inactive: Potency [5] > 46 µM | Potency [6] > 46 µM | Potency [7] | Potency [8] | activity change, negative = inhibition ([9]; at 57.5 µM (top of the series)) 2.21% | Potency [10] | Potency [11] | Potency [1]
18.1%: max response ([9]; measured here: lipid channel max response)

COc1cc2nc(N3CCN(C(=O)[C@H]4CCCO4)CC3)nc(N)c2cc1OC
active: Potency [1] 26.7 µM
inactive: activity change, negative = inhibition [12] 14.3% | Potency [13] | activity change, negative = inhibition [14] -4.26% | activity, negative = inhibition [15] 7.77% | Potency [5] > 46 µM | Potency [6] > 46 µM | Potency [7] | Potency [8] | outcome [16] | Potency [17] | Potency [18] | Potency [19] | Potency [20] | Potency [21] | Potency [22] | outcome [23] | outcome [24] | outcome [25] | Potency [11]

COCCOC(=O)C1=C(C)NC(C)=C(C(=O)OC(C)C)[C@@H]1c1cccc([N+](=O)[O-])c1
active: Potency [26] 7.08 µM
inactive: activity change, negative = inhibition [12] -20.1% | activity change, negative = inhibition [14] -10.3% | Potency [5] > 46 µM | Potency [6] > 46 µM | Potency [8] | outcome [16] | outcome [27] | outcome [28] | Potency [21] | Potency [22] | outcome [23] | outcome [25] | Potency [11] | Potency [1] | outcome [29] | outcome [30]

From PubChem BioAssay (NCATS)
